Source: PubChem BioAssay (NCI)
This is part of a sample that, as a whole, favours compounds with a hit. Of some 79,000 tested, about 15% had one in any assay. The source made the active and inactive calls. No stated cut-off is given here; in the data, active means growth inhibition above about 70%; inactive means the rest. Where a SMILES comes first, the peptide text is derived from it. [ ]: non-standard residue; d: D form. The star is where a group is joined. ξ: configuration not given here. ξF = NC(Cc1ccccc1)C(=O)O; Cbz = O=C(OCc1ccccc1)*; Aib = CC(C)(N)C(=O)O

Assay: NCI Yeast Anticancer Drug Screen. Data for the mlh1 rad18 strain (AID 175)
Settings: S. cerevisiae mlh1 rad18 strain growth inhibition, stronger effect = higher value; at 50.0 µM unless noted
Summary of the method: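 Cells of a genetically altered yeast strain, deficient in DNA damage repair, were treated with compound. Their growth was then compared with that of vehicle-treated cultures to give inhibition.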
With CCOC(=O)[C@]12C3C=CC(C3)C1C(=O)C1OC12 (stereo not given in full) the growth inhibition was -45.1% (inactive).
In the case of Cc1nnc(N)nc1C, the growth inhibition is reported as 13.6% (inactive).
For Nc1nc2ncc(COc3ccc(C(=O)O)cc3)nc2c(=O)[nH]1, the growth inhibition was 13.6% (inactive).
With COc1ccc(CCC(=O)c2ccc(N)cc2)cc1 the growth inhibition was -22.3% (inactive).
In the case of CC1CCC(C(=O)O)(C(Br)C(=O)O)CC1 (stereo not given), the growth inhibition is reported as -3.3% (inactive).
For CCCC1([N+](=O)[O-])c2ccccc2-c2ccc([N+](=O)[O-])cc21 (stereo not given), the growth inhibition was 49.7% (inactive).
In the case of CCN(CC)OC(=O)/C=C/c1ccccc1, the growth inhibition is reported as -4.45% (inactive).
For Cc1ccc(O)c(C=NCCN=Cc2cc(C)ccc2O)c1.[Cu+2], the growth inhibition was 13.3% (inactive).
With O=C1c2ccccc2C(=O)N1/N=[N+](\[O-])c1ccccc1 the growth inhibition was 40.8% (inactive).
With Cc1cc(C)c([N+](=O)[O-])cc1N the growth inhibition was 19.6% (inactive).
In the case of Cc1[nH]c(N)nc(=S)c1CCCNc1ccccc1, the growth inhibition is reported as 26.2% (inactive).
In the case of CN(C)C(=S)/N=c1\ssc(=S)n1Cc1cccnc1, the growth inhibition is reported as -62.8% (inactive).
For ClC(Cl)CN(Cc1ccccc1)c1ncc[nH]1, the growth inhibition was 17.6% (inactive).
In the case of CC(C)(C)NC(=O)Nc1ccc2ccccc2c1, the growth inhibition is reported as -11.3% (inactive).
For COc1cc2ccc(Cc3nccc4cc(OC)c(OC)cc34)cc2cc1OC, the growth inhibition was 98.2% (active).
For CC(=O)Nc1cc(S(=O)(=O)O)cc2cc(S(=O)(=O)O)cc(O)c12, the growth inhibition was -8.2% (inactive).
For CC(=O)OC1COC(N2C(=O)C(=O)c3c(C)cc(Cl)nc32)C(OC(C)=O)C1OC(C)=O (stereo not given), the growth inhibition was -8.3% (inactive).
In the case of O=C(CC(CC(=O)C(c1ccccc1)c1ccccc1)c1ccccc1)C(c1ccccc1)c1ccccc1, the growth inhibition is reported as 29.6% (inactive).
In the case of Cc1cnc(N)cn1 (tested in a mixture with another compound), the growth inhibition is reported as 8.1% (inactive).
In the case of Cc1ccc(S(=O)(=O)CCN2CCN(C)CC2)cc1, the growth inhibition is reported as 1.05% (inactive).
For Cc1nc(C(N)=S)sc1C(=O)C/C(=N/N)C(=O)Nc1ccc(Cl)cc1, the growth inhibition was -20.9% (inactive).
With CC(=O)NNC(=O)C(N)Cc1ccc(O)cc1 (stereo not given) the growth inhibition was 14.8% (inactive).
With CN(CCO)CCCC1COc2ccccc2O1 (stereo not given) the growth inhibition was -8.35% (inactive).
For CC(=O)N1C(Nc2cnc3ccccc3c2)CCN1c1ccccc1 (stereo not given), the growth inhibition was -14% (inactive).
In the case of CC(C)C1CCC2C(CCC3C(C)(C(=O)O)CCCC23C)C1 (stereo not given), the growth inhibition is reported as 25.2% (inactive).
In the case of COC(=O)C(C)(C)NC(=O)C(Cc1ccccc1)NC(=O)C(C)(C)NC(=O)OCc1ccccc1 (stereo not given) (Cbz-[Aib]-[ξF]-[Aib]-OMe), the growth inhibition is reported as -1.2% (inactive).
For COc1ccc(CCNS(=O)(=O)c2c(C)c(C)c(C)c(C)c2C)cc1OC, the growth inhibition was 6.8% (inactive).
In the case of COc1ccc(/C=C2\C(=O)Nc3ccccc32)cc1OC, the growth inhibition is reported as -4.4% (inactive).
For CCCCCC(Br)C(Br)CC(Br)C(Br)CC(Br)C(Br)CCCCC(=O)O (stereo not given), the growth inhibition was 22.6% (inactive).
In the case of Nc1cc(S(=O)(=O)O)c(O)c2c1C(=O)c1c(O)c(S(=O)(=O)O)cc(N)c1C2=O, the growth inhibition is reported as -18% (inactive).
With N#CC(C(=S)Nc1ccccc1)=C1Nc2ccccc2N1 the growth inhibition was -22.8% (inactive).
For N#CCc1nc(-c2cc3ccc(O)cc3oc2=O)cs1, the growth inhibition was -40.8% (inactive).
In the case of CN1C(=O)/C(=C2\SC(=O)N(CN3CCOCC3)C2=O)c2ccccc21, the growth inhibition is reported as 2.35% (inactive).
In the case of O=c1n(-c2ccccc2)c(=O)n(-c2ccccc2)c(=O)n1-c1ccccc1, the growth inhibition is reported as -14.7% (inactive).
In the case of COc1ccc(C(OC(=O)Oc2ccccc2)c2ccccc2)cc1 (stereo not given), the growth inhibition is reported as 7% (inactive).
With O=C(O)CS(=O)c1ccc2c3c(cccc13)C(=O)c1ccccc1-2 (stereo not given) the growth inhibition was 1.7% (inactive).
In the case of O=C(CCl)NNC1=Nc2ccc(Cl)cc2SC1, the growth inhibition is reported as 11.2% (inactive).
For Clc1ccc(C2ON=C(c3ccccc3)N2C23CC4CC(CC(C4)C2)C3)cc1Cl (stereo not given), the growth inhibition was -1% (inactive).
In the case of O=C(NC(NC(=O)c1ccccc1)c1ccccc1)c1ccccc1, the growth inhibition is reported as -0.9% (inactive).
In the case of C1COC2(OC1)OCCCO2, the growth inhibition is reported as 3.05% (inactive).
